Bioassay records: PubChem, several laboratories
Rv3671c protease – Rv3671c serine protease inhibitors, primary screen, biochemical, fluorescence polarization, M. tuberculosis H37Rv; P9WHR9; inhibition, % at 5.96 µM; 0.048% of 320,000 active; AID 2606, 2010; in the data active means inhibition above about 38%;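 further: extracellular domain of Rv3671c used as enzyme; 0% = enzyme with DMSO and 100% = no enzyme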
UGM FP inh – M. tuberculosis UGM enzyme inhibitors, primary screen, biochemical, fluorescence polarization, single point | UDP-galactopyranose mutase (Mycobacterium tuberculosis (strain ATCC 25618 / H37Rv)), … | purified UGM, fluorescence polarization probe displacement | inhibition, % at 10 µM | 0.06% of 320,000 active; in the data active means inhibition above about 10%, passing the limit was not always enough
GDH-TPI inh – GDH-TPI coupling enzyme inhibitors, primary screen, artefact control for M. tuberculosis FBA inhibitor project, biochemical, absorbance, full deck; 1.2% of 360,000 active; GDH-TPI coupled enzyme counterscreen, NADH absorbance; inhibition, % at 4.8 µM; AID 588335, 2011; in the data active means inhibition above about 30%;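 further: 0% = DMSO wells and 100% = wells lacking the enzyme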
FBA Mtb inh – Mtb FBA enzyme inhibitors, primary screen, biochemical, fluorescence, strain H37Rv; inhibition, % at 1 µM; purified M. tuberculosis FBA, fluorescence read-out; 2.3% of 360,000 active; AID 588726, 2011; Fructose-bisphosphate aldolase (Mycobacterium tuberculosis (strain ATCC 25618 / H37Rv)), …; in the data active means inhibition above about 27%;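 further: 0% = vehicle and 100% = reference inhibitor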
Target sequence (P9WQA3 whole entry, looked up): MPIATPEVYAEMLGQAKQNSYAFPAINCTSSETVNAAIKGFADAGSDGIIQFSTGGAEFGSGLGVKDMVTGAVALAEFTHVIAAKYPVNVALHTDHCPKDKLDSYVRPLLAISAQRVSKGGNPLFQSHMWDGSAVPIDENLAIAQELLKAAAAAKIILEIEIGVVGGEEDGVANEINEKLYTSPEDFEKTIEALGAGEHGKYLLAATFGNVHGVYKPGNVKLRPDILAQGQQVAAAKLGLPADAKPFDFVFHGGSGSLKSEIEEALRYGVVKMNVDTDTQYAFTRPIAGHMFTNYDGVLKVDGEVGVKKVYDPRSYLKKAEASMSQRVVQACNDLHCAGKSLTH
The depositor's hits bear a star; · = no result shown; + = active, no number. A selection: hits, their analogues and other compounds. The true share with any hit is near 3.5%.

SMILES	Rv3671c protease	UGM FP inh	GDH-TPI inh	FBA Mtb inh
Cc1cc(C)cc(-n2c(N)c(C(=O)Nc3c(C)n(C)n(-c4ccccc4)c3=O)c3nc4ccccc4nc32)c1	-6.0	1.9	4.9	-0.3
COCCn1c(-c2ccc(C#N)cc2)nc2c1c(=O)[nH]c(=O)n2Cc1ccccc1	-0.1	3.2	-4.8	+
NC(=O)N/N=C/c1ccc(-c2cccc(C(F)(F)F)c2)o1	4.7	-0.8	6.4	-4.5
Cc1ccc(CNC(=O)Cc2noc3ccccc23)cc1	9.3	-2.5	2.5	-0.7
O=C(N/N=C/c1ccc(OC(=O)c2ccccc2)cc1)c1cccnc1	-4.8	-1.1	0.0	+
O=C(N/N=C/c1ccc(Cl)cc1)c1cc2c(s1)-c1ccccc1CC2	-5.4	-0.3	11.8	4.2
C/C(=N\NC(=O)c1ccc(NS(=O)(=O)c2cccs2)cc1)c1ccc(O)cc1O	30.4	0.1	67.5*	1.0
CC1CCN(S(=O)(=O)c2cnc[nH]2)CC1	-3.3	3.2	-0.5	0.6
CC1(CC(=O)N/N=C/c2ccc(-c3ccc(C(=O)O)cc3)o2)OCCO1	7.0	-0.1	59.6*	15.9
COc1ccccc1NC(=O)N(C)C[C@H]1Oc2ncc(C#CCN(C)C)cc2C(=O)N([C@H](C)CO)C[C@H]1C	·	·	-1.4	-3.0
N#C/C(=C\c1ccc(OCc2ccc(C(=O)O)cc2)cc1)C(=O)NCc1ccccc1	-5.2	-2.0	36.2*	-0.4
CC(=O)NC(CSC(CC(=O)c1ccco1)c1ccc(C)cc1)C(=O)O (centres undefined)	7.9	-2.1	31.4*	5.4
C/C(=N\NC(=O)c1ccccc1O)c1c(O)n(C2CCCCC2)c(=O)[nH]c1=O	4.4	0.1	45.7*	2.1
Cc1[nH]n(-c2ccccc2)c(=O)c1C(C[N+](=O)[O-])c1ccc(Cl)cc1 (centres undefined)	-76.6	·	0.8	1.0
COc1cccc(NC(=O)c2ccc3c(c2)OCO3)c1	2.3	0.0	4.5	0.1
Cc1nc2ccc(S(=O)(=O)Nc3cccc(-c4nc5cccnc5s4)c3)cc2s1	-22.6	-2.8	14.8	18.7
Cn1nc(-c2ccccc2)c2ncc(C(F)(F)F)cc21	-5.6	-5.8	6.1	28.2*
CCN(CC(=O)NCc1cccs1)C(=O)c1ccc(-c2ccccc2F)o1	-3.9	·	7.3	-0.6
O=c1c(Cl)c(N/N=C/c2ccc(Br)cc2)cnn1-c1ccccc1	-13.9	-2.5	55.9*	2.8
CCOC(=O)c1cc(C(=O)OCC)c2ccccn2c1=O	4.8	3.4	6.0	+
Cc1ccc2c(c1)c1ncnc(N3CCN(c4ccccc4)CC3)c1n2C	0.7	-0.5	3.4	11.2
Cc1cc(O)c(C=O)c2c1C(=O)Oc1c(CO)c(O)c3c(c1O2)C(O)OC3=O (centres undefined)	56.7*	4.3	15.7	1.2
CCOC(=O)/C(=C\C=C\c1ccccc1)NC(=O)c1ccccc1	-5.3	-1.6	67.4*	3.3
CCN1CCN(C(=O)c2cc3c(=O)n4ccccc4nc3s2)CC1	6.8	0.6	17.9	192.3*
Nc1ccc2nc(-c3cc(Cl)c(N)c(Cl)c3)[nH]c2c1	15.4	-1.4	35.4*	24.9
SMILES	Rv3671c protease	UGM FP inh	GDH-TPI inh	FBA Mtb inh
N#Cc1nc(-c2ccc(F)cc2)oc1N1CCCC1	-1.4	-3.1	25.6	112.8*
CCOC(=O)c1cc2c(=O)n3ccccc3nc2n(Cc2ccco2)c1=NC(=O)c1cccnc1	-0.6	-0.5	14.5	130.5*
CC(=O)/C=N/Nc1ccccc1	0.4	0.0	36.2*	2.1
Nc1c(C(=O)NCc2ccccc2)c2nc3ccccc3nc2n1-c1ccc2c(c1)OCO2	-1.2	2.8	-4.1	-0.5
Cn1ccc2c(/C=C/c3ccc(F)cc3)cc3c(c21)C1CCC3C1 (centres undefined)	·	·	·	8.1
CCCCNC(=O)C1(C)CCC(=O)N1CCOC (centres undefined)	·	·	·	2.5
COc1ccc(OC)c(/C=N/NC(=O)c2cc3c(OC)cccc3[nH]2)c1	-23.6	3.6	60.5*	5.7
Cc1ccc(C2(C)NC(=O)N(CC(=O)NCCN3C(=O)S/C(=C\c4cccnc4)C3=O)C2=O)cc1 (centres undefined)	·	·	18.4	3.2
CCOC(=O)c1ccc(-c2ccc3ncnc(NCc4csc(C)n4)c3c2)o1	·	·	37.1*	+
N#Cc1nc(-c2ccc(Cl)cc2)oc1N1CCCCC1	0.8	-1.3	23.5	+
CCc1cc(=O)oc2cc(OC(=O)c3ccco3)ccc12	-3.5	-0.6	3.1	+
Cc1cccc(NC(=O)c2ccc3[nH]c(=O)c(=O)[nH]c3c2)n1	-0.7	0.9	31.6*	6.3
CCN(Cc1ccncc1)C(=O)CSc1ccc2ccccc2c1	5.7	1.3	-8.5	-1.7
COc1ccc(C(=O)N/N=C\C(C)=C\c2ccccc2)cc1OC	-3.9	3.9	51.0*	-5.7
Cc1nc2ccc(S(=O)(=O)Nc3ccc(-c4nc5cccnc5s4)cc3)cc2s1	-41.9	0.2	30.6	+
CC12CCC(C(=O)Nc3cccc(Cl)c3Cl)([C@H](Br)C1=O)C2(C)C (some centres undefined)	-3.5	1.8	0.0	113.1*
Nc1ccccc1N=Cc1ccc(-c2cccc(Cl)c2)o1	-14.2	-2.1	12.2	145.8*
Cc1cccc(-n2c(O)c(C=Nc3ccccc3-c3n[nH]c(=S)[nH]c3=O)c3ccccc3c2=O)n1	10.5	0.7	37.2*	5.1
Cc1cc(OCC(=O)OCC(=O)N2CC(C)CC(C)C2)ccc1Cl (centres undefined)	-1.6	-0.3	-3.8	-1.8
Cc1cccn2c(=O)c3cc(C(=O)NCCN4CCOCC4)c(=N)n(CCCN4CCOCC4)c3nc12	-2.7	-1.2	6.7	114.3*
Cc1cc2c(C)c(C)c(=O)[nH]c2cc1N	-6.5	-0.9	35.5*	+
COc1cccc(Nc2nc3cc(C)ccc3cc2C)c1	·	·	3.6	-1.2
CC1(C)CC(=O)C=C(Nc2ccc(S(N)(=O)=O)cc2)C1	-9.2	-3.1	38.1*	2.3
O=C(N/N=C/C(Cl)=C/c1ccccc1)c1cnccn1	3.5	0.6	86.4*	-6.4
Cn1c(-c2ccsc2)c(-c2cccs2)c2cc(-c3ccc4[nH]ccc4c3)ccc21	3.8	-0.8	29.0	6.1
SMILES	Rv3671c protease	UGM FP inh	GDH-TPI inh	FBA Mtb inh
CCn1c(-c2ccc(N(C)C)cc2)nc2ccccc21	2.3	3.5	17.4	+
O=C(NCc1nc2ccccc2[nH]1)c1ccco1	4.2	1.7	-9.9	0.4
CCS(=O)(=O)Nc1ccc(-c2nc3cccnc3s2)cc1	-3.7	1.3	23.9	+
O=C1CNC(=S)N1C(CO)c1ccccc1 (centres undefined)	-7.0	3.7	1.9	0.4
Cc1ccc(Nc2c(-c3ccco3)nc3ccccn23)cc1	2.9	1.6	22.2	121.2*
COc1ccc2oc(C(=O)OCC(=O)Nc3ccccc3OC)c(C)c2c1	3.0	2.5	11.9	15.5
Cc1ccc2c(c1)N(C(=O)CCC(=O)NCCCN1CCN(C)CC1)CC(C)O2 (centres undefined)	0.3	-5.1	-15.8	0.2
CC(O)(c1ccc(F)c(F)c1)c1nc(-c2ccoc2)cs1 (centres undefined)	·	·	13.3	3.9
